# Experimental data: PubChem BioAssay AID1259416 (Broad Institute, 2018)
# Screen size: about 69,000 compounds; about 2,600 (3.8%) were called active. The entries come from a sample that favours actives as a whole. Values without a mark were called inactive. Rule as the data show it: active = activity change below about -70% (passing the limit was not always enough); inconclusive = no clear call, values can overlap the other calls.
# Experiment: inhibitors of Toxoplasma growth in IFN-γ-primed hosts – cell-based, primary screen (AID 1259416);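 also: host cells are HeLa cells infected with Toxoplasma gondii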
# Settings: Toxoplasma gondii growth in IFN-gamma-treated host cells; active compounds read low; concentration not given here
row,Structure (SMILES),"activity change, negative = inhibition"
1,O=C(Cn1ncc2c(N3CCN(c4ccccn4)CC3)ncnc21)Nc1cc(F)ccc1F,-34%
2,Cc1ccc2oc(=O)n(CCC(=O)N3[C@@H]4CC[C@H]3CNC(=O)C4)c2c1,-11.3%
3,COC(=O)c1ccc(-c2noc(-c3c(O)c4ccccc4[nH]c3=O)n2)cc1,21.8%
4,COc1ccc(CN2C(=O)CO[C@H]3CN(C(=O)NC4CC4)C[C@@H]32)cc1,15.8%
5,Cc1nc(SCc2nc(C(c3ccccc3)c3ccccc3)no2)[nH]c(=O)c1C,-95.3% (active)
6,Cc1c(Br)c(C(F)(F)F)nn1CC(=O)N1CCCCC1,2.94%
7,Cc1cnc(CN(C)C(=O)C(C)(C)NC(=O)c2cccs2)[nH]1,-13.9%
8,COc1ncccc1CN1CCc2[nH]cnc2C1Cc1ccccc1 (configuration not stated),-52.3%
9,CN(C)C(=O)N1CCc2ncnc(C3CCOC3)c2CC1 (configuration not stated),1.98%
10,CN(Cc1nc(-c2ccncc2)no1)C(=O)c1cc2ccccc2s1,-2.68%
11,COCCN1CC[C@@H]2C[C@@H](C(=O)N3CCCCO3)O[C@@H]2C1,-6.09%
12,Cc1ccccc1-c1nc2ccc(-n3cnnc3)cc2o1,-95.3% (active)
13,Cc1ccccc1-c1nc(Cn2nnc(C(=O)Nc3c(C)cccc3C)c2C)c(C)o1,-38.6%
14,COc1ccc2c(C3C(=O)c4ccccc4C3=O)nccc2c1,-108% (active)
15,COCCN1CC2(CCOCC2)c2cc(NC(=O)C3CCC3)ccc21,-48.6%
16,COc1cccc(CC2(CO)CCN(c3ncnc4sccc34)CC2)c1,-61.2%
17,CCOc1ccc(-c2nc3c(s2)CN(S(=O)(=O)c2cccc(C)c2)CC3)cc1,4.52%
18,COc1ccccc1NC(=O)c1nnn(Cc2nc(-c3ccc(C)cc3)oc2C)c1C,-82.9% (active)
19,C[C@H](CO)N1C[C@H](C)[C@@H](CN(C)Cc2ccc(C(F)(F)F)cc2)Oc2c(NC(=O)NC3CCCCC3)cccc2C1=O,-53.4%
20,O=c1[nH]c2ccccc2n1C1CCN(CCOc2ccccc2)CC1,-49.4%
21,Cc1ccc(NC(=O)CC(=O)N2CCCC(c3nc(CC(C)C)no3)C2)cc1 (configuration not stated),25%

row,Structure (SMILES),"activity change, negative = inhibition"
1,COc1ccc2c3c(n(C)c2c1)[C@H](CO)N(Cc1ccccc1Cl)CC31CN(C(=O)CN(C)C)C1,-29.5%
2,CC(=O)N1CCC(C(=O)NCc2ccccc2)(N(C(=O)c2ccc(C)cc2)c2ccc(F)c(F)c2)CC1,-32.1%
3,Brc1ccc(CSc2cccc3cccnc23)cc1,-110% (active)
4,CCOc1cccc(C2c3[nH]c4ccccc4c3CCN2C(=O)c2ccccc2)c1 (configuration not stated),-34.3%
5,CN(C)S(=O)(=O)c1ccc2c(c1)cc(C(=O)NCCC1=CCCCC1)n2Cc1ccncc1,-54.8%
6,O=C(Nc1ccccc1Br)c1nc(Nc2ccccc2)c2ccccc2n1,-74.2% (active)
7,Fc1ccc2c(c1)C(c1cccnc1)=NNC(c1cccs1)=N2,-8.32%
8,COc1ccc(OC)c(NC(=O)Cn2c(=O)cc(C(=O)N3CCCCC3)c3ccccc32)c1,5.37%
9,C[C@H]1CN([C@@H](C)CO)C(=O)c2cccc(NC(=O)c3ccc(-c4nccs4)cc3)c2O[C@@H]1CN(C)C(=O)Nc1ccc(C(F)(F)F)cc1,-80.3% (active)
10,CCc1cnc(N2[C@H](C#N)[C@H](c3ccccc3-c3ccccc3C)[C@H]2CO)s1,18.5%
11,O=C(Cn1c(NCCCO)nc2ccccc21)c1ccccc1,-22.3%
12,CCCn1cc(S(=O)(=O)NCC2CCC(c3ccc(C(N)=O)c(C)n3)CC2)c(C)n1 (configuration not stated),19.4%
13,O=C(c1cccs1)N1CCn2c(Cn3cccn3)cnc2C1,3.34%
14,Cc1sccc1C(=O)N1CCC2(CC1)CC(NS(C)(=O)=O)C2,6.5%
15,Nc1cccc(CCc2nc3ccccc3[nH]2)c1,22%
16,CC(C)NC(=O)COc1cccc(-c2nc(Nc3ccc4[nH]ncc4c3)c3ccccc3n2)c1,-76.1% (active)
17,COCCN1C(=O)CCc2cc(NC(=O)CC(C)(C)C)ccc21,3.59%
18,COC(=O)Nc1nc2ccc(C(=O)C3CC3)cc2[nH]1,-69.3%
19,O=C1NCCc2[nH]c(-c3ccncc3)cc21,-85.6% (active)
20,C/C=C/c1ccccc1[C@@H]1[C@@H](CO)N(C(=O)CN2CCOCC2)[C@H]1C#N,18.7%
21,N#C/C(=C\c1ccc(O)c(O)c1)C(=O)NCc1ccccc1,5.59%
